Inconclusive results are not listed. Active and inactive are the calls of the source. Unless noted, calls come from the whole dose curve; as a rule, active = well fitted curve in the direction sought with a large enough effect; inconclusive = small, poorly fitted or top-dose-only effect, or another doubt; inactive = no such curve, though single readings can be large; an effect the other way counts as inactive or inconclusive.

Here are results for two compounds from PubChem BioAssay (NCATS).

In assay [1] the target is Lysosomal acid glucosylceramidase (Homo sapiens) (UniProt P04062). The experiment in a line: Glucocerebrosidase-p2 (AID 348; in the data active = potency below about 10 µM; note: potency is the fitted concentration of half-maximal effect). The following applies: purified GBA, blue fluorogenic substrate, 40 min. The essentials:
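Normal human glucocerebrosidase (0.2 nM) with blue fluorogenic substrate (80 uM final) in citrate/phosphate pH 5.9 with 10mM sodium taurocholate, 0.01% tween-20; 40 min RT, NaOH/glycine stop; fluorescence Ex 365/Em 440; AC50 from a titration from 0.6 nM upwards.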

Assay [2] can be described thus: AP1 Signaling Pathway (AID 357; active = well fitted curve in either direction with a large enough effect, not every such curve was filed as active; note: % is set by controls: 0 for no effect and ±100 for the full control effect). The note with it: ME-180 AP-1-bla reporter, EGF-induced, beta-lactamase ratio, 5 h; at 7.69 µM (top of the series) unless noted. The essentials: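 ME-180 cells with beta-lactamase reporter under AP-1 response element, stimulated with EC50 EGF; compounds tested in titration series, 5 h at 37 °C. CCF4 substrate added 2.5 h at room temperature; 460/530 nm emission ratio gave %activity and AC50.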

In assay [3] the target is Cytochrome P450 1A2 (Homo sapiens) (UniProt P05177). The experiment in a line: p450-cyp1a2 (AID 410; calls by dose curve; note: potency is the fitted concentration of half-maximal effect;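 for activity change, negative = inhibition: -100% = full effect of reference inhibitor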). The following applies: recombinant CYP1A2, luciferin-ME demethylation, luminescence; series mostly up to 57 µM. The essentials:
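20nM CYP1A2, 100uM Luciferin-ME (=Km), 100mM KPO4; cpd 10 min RT; +NADPH regen, 60 min RT; stop/detect 20 min; luminescence. Normalized to furafylline 57 uM = full inhibition.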

A short description of assay [4]: NFAT Signaling Pathway (AID 444; active = well fitted curve in either direction with a large enough effect, not every such curve was filed as active;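 note: carbachol stimulus at about its EC50 of 1 µM final; % is set by controls: 0 for no effect and ±100 for the full control effect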). The following applies: Jurkat NFAT-bla M1, carbachol, beta-lactamase ratio, 5 h; at 7.69 µM (top of the series) unless noted. In outline:
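Jurkat cells carrying an NFAT-driven β-lactamase reporter and co-transfected muscarinic M1 receptor were treated with compound plus carbachol (1 uM final, an EC50 level) for 5 h at 37 °C. CCF4 loading followed for 1 h at RT; 460/530 nm ratio gave %activity.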

A short description of assay [5]: Stat Signaling Pathway (AID 446; active = well fitted curve in either direction with a large enough effect, not every such curve was filed as active;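 note: ME-180 cervical cancer cells given 40 pM IL-6 alongside compound; SIE-controlled beta-lactamase reporter measured as 460/530 nm FRET emission ratio; % is set by controls: 0 for no effect and ±100 for the full control effect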). The following applies: ME-180 (cervical carcinoma) SIE beta-lactamase reporter, IL-6 stimulated, 5 h; at 7.69 µM (top of the series) unless noted. The essentials:
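Overnight-plated ME-180 cells bearing a STAT Inducible Element beta-lactamase reporter; 5 h co-exposure to compound and 40 pM IL-6; values normalized to 300 pM IL-6 and 125 nM JAK inhibitor controls.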

The target of assay [6] is Glucocorticoid receptor (Homo sapiens) (UniProt P04150). Put plainly: GR-GFP Redistribution (AID 450;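 active = compounds whose dose series gives a full or clear partial fitted curve of increased nuclear translocation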; note: potency is the fitted concentration of half-maximal effect). The following applies: U2OS GR-GFP nuclear translocation, laser cytometry, 2 h.
Assay [7] has the same target. Put plainly: GR-EFC Redistribution (AID 451; calls by dose curve; note: potency is the fitted concentration of half-maximal effect). The following applies: CHO-K1 GR-EFC translocation, beta-gal luminescence, 2 h. The essentials:
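CHO-K1 cells stably expressing nuclear-localized β-gal enzyme acceptor and GR fused C-terminally to the enzyme donor fragment; ligand-driven nuclear translocation restores β-gal by complementation. Compounds titrated up to 46 uM final, 2 h at 37 °C; luminescence read.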

Assay [8] has as its target Mitogen-activated protein kinase 10 (Mus musculus) (UniProt Q61831). Put plainly: JNK3 AlphaScreen Assay (AID 530; active = well fitted curve in either direction with a large enough effect, not every such curve was filed as active;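 note: kinase came from lysate of stimulated human HepG2 cells; % is set by controls: 0 for no effect and ±100 for the full control effect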). The following applies: JNK3 lysate, c-Jun phosphorylation; series mostly up to 57.1 µM. The essentials: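 Biotinylated GST-cJun(1-79) served as substrate for JNK3 in HepG2 lysates stimulated with IL-1beta and TNF-alpha. ATP was 10 uM final, pH 7.6. Ser73 phosphorylation was quantified by AlphaScreen (680 nm excitation).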

For assay [9], the target named is Cytochrome P450 3A4 (Homo sapiens) (UniProt P08684). Put plainly: qHTS Assay for Activators of Cytochrome P450 3A4 (AID 885). Note: nearly all actives have a fitted effect of over 65% in size. The note with it: recombinant CYP3A4, Luciferin-PPXE luminescence, 60 min; series mostly up to 57.1 µM. The essentials: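 Using 20nM recombinant human CYP3A4 in potassium phosphate (200mM), substrate Luciferin-PPXE at 25uM, luminescent luciferin detection followed a 60-min RT NADPH reaction; data scaled to 57 uM ketoconazole.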

Assay [10] is described as follows: Confirmation and Secondary Assay for Modulators of Hemoglobin Beta Chain Splicing at IVS2 654 locus (AID 910). Note: % of control where 0% means no effect. The following applies: HeLa EGFP-654 splicing reporter, GFP fluorescence, 48 h; series mostly up to 38.3 µM. In outline:
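HeLa cells stably carrying EGFP interrupted by mutant beta-globin IVS2-654 intron (CMV-driven) were treated with compound for 2 days at 37C; corrected splicing was scored as total peak GFP intensity per well (488 nm excitation, 500-520 nm emission).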

Assay [11] can be described thus: Confirmation and Secondary Assay for Modulators of Hemoglobin Beta Chain Splicing at IVS2 705 locus (AID 930).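 Note: HeLa cells stably expressing the EGFP-705 splicing reporter; GFP fluorescence per well restored by corrected splicing of the IVS2-705 intron in EGFP; % of control where 0% means no effect.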 The following applies: HeLa EGFP-705 splicing reporter, GFP fluorescence, 48 h; series mostly up to 38.3 µM. In outline: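 Read-out: total peak GFP fluorescence per well (488 nm excitation, 500-520 nm emission) by laser-scanning cytometry. Cells: HeLa EGFP-705 splicing reporter, 2 days compound exposure in Optimem/2% FCS.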

The nature of assay [12]: qHTS Assay for Lipid Storage Modulators (AID 1519; calls by dose curve). The note with it: Drosophila S3 cells, BODIPY lipid droplet/cell ratio, laser cytometry, cells loaded with oleic acid; for activity change, negative = inhibition: at 57.5 µM (top of the series). In outline: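 Cells seeded at 5,000 per well were treated with compounds over a concentration series and loaded with oleic acid (400 uM, as added). Lipid droplet fluorescence (488 nm excitation, 500-530 nm channel) was read by laser-scanning cytometry and normalized to 20 uM Triacsin C.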
A general note: Quantitative high-throughput screening tests each substance at several concentrations.

Assay [13] in a line: Counterscreen qHTS for small molecule stabilizers of the endoplasmic reticulum resident proteome: GLuc-NoTag assay (AID 1508627).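 Note: 0% = thapsigargin alone and -100% = DMSO vehicle control.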 The following applies: Gaussia luciferase NoTag secretion counterscreen, luminescence, thapsigargin 100 nM for final 4 h; series mostly up to 76.4 µM. The essentials: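 Secreted GLuc lacking the SERCaMP modification is measured in SH-SY5Y cells exposed to compound for 19 h and then to thapsigargin (100 nM, 4 h) to deplete ER calcium; hits retested at 11 concentrations, up to 76.6 uM.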
In general terms: A counterscreen serves to expose hits that act by an unwanted route or on another target.

Assay [14] in a line: Confirmatory qHTS for small molecule stabilizers of the endoplasmic reticulum resident proteome: Secreted ER Calcium Modulated Protein (SERCaMP) assay (AID 1508628). Note: nearly all actives have a fitted effect of over 40% in size. Note: potency is the fitted concentration of half-maximal effect. The following applies: SERCaMP secreted luciferase ER calcium/proteostasis reporter; series mostly up to 76.3 µM. The essentials:
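GLuc-SERCaMP-expressing SH-SY5Y cells, pretreated 16 h with compound, are challenged with thapsigargin to empty ER calcium stores; after 4 h, coelenterazine is added directly to the medium and luminescence is imaged.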

Assay [15] concerns the target 3',5'-cyclic-AMP phosphodiesterase 4B (Homo sapiens) (UniProt Q07343). The experiment in a line: qHTS Assay for Inhibitors of PDE-IV (AID 607; active = well fitted activation curve with a large enough effect in the main read-out, with a control signal flat, not every such curve was filed as active; note: % of control where 0% means no effect). The note with it: HEK293 ACTOne CNG channel cells, membrane potential fluorescence; series mostly up to 22.9 µM. The essentials: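 Live HEK293 cells with a modified cyclic nucleotide-gated (CNG) channel report intracellular cAMP via membrane-potential dye fluorescence (ex 535/em 590 nm). Endogenous PDE-IV was targeted. Compounds were tested at up to 22.9 uM final; RO 20-1724 100 uM served as control.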

The target in assay [16] is Dual specificity protein kinase CLK4 (Homo sapiens) (UniProt Q9HAZ1). Put plainly: qHTS Assay for Inhibitors of CDC-like Kinase 4 (Kinase-Glo Assay) (AID 1770). Note: % is set by controls: 0 for no effect and ±100 for the full control effect; nearly all actives have a fitted effect of over 65% in size. The note with it: recombinant Clk4, Kinase-Glo ATP depletion luminescence; series mostly up to 66.7 µM. In outline:
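Inhibition was judged from remaining ATP, measured by Ultra-Glo luciferase bioluminescence after Clk4 (25 nM) had acted on RS peptide at 1 uM ATP for 4.5 hours, room temperature.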

For assay [17] the target is unchanged. The experiment in a line: qHTS Assay for Inhibitors of CDC-like Kinase 4 (ADP-Glo Assay) (AID 1771). Note: % is set by controls: 0 for no effect and ±100 for the full control effect; nearly all actives have a fitted effect of over 70% in size. The following applies: recombinant CLK4, ADP-Glo luminescence; series mostly up to 80 µM. The essentials: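 25 nM Clk4, 100 uM RS peptide, 1 uM ATP (final); 2 mM MgCl2, 0.5 mM EGTA, 2.5 mM DTT, 0.01% Triton X-100; 1 hr RT. ADP-Glo readout: ATP depletion 45 min, conversion/luciferase 30 min, luminescence.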

Assay [18] shares this target. The experiment in a line: qHTS Assay for Inhibitors of CDC-like Kinase 4 (ADP-FP Assay) (AID 1795).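 Note: recombinant human CLK4 phosphorylating RS repeat peptide at 1 µM ATP; % is set by controls: 0 for no effect and ±100 for the full control effect; nearly all actives have a fitted effect of over 60% in size.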 The note with it: Transcreener ADP fluorescence polarization; series mostly up to 50 µM. In outline: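 Inhibition of ADP formation by 6.25 nM Clk4 is measured using 1 uM ATP and 100 uM RS repeat peptide over one hour. Produced ADP displaces a fluorescent tracer from antibody, lowering polarization.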

Assay [19] deals with Ubiquitin carboxyl-terminal hydrolase 1 (Homo sapiens) (UniProt O94782). The experiment in a line: Inhibitors of USP1/UAF1: Pilot qHTS (AID 504865).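 Note: rhodamine fluorescence freed from ubiquitin-rhodamine substrate followed over time; top concentration of the series differs between compounds; % is set by controls: 0 for no effect and ±100 for the full control effect; nearly all actives have a fitted effect of over 35% in size.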 The following applies: purified USP1/UAF1, Ub-rhodamine cleavage fluorescence; series mostly up to 54.9 µM. The essentials: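 Kinetic fluorescence assay: 1nM USP1/UAF1, 15 min compound preincubation, then 150nM Ub-Rho; 480/540 nm.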

The mark [20] stands for this setting: measured here: cell count channel max response.
[21] abbreviates: measured here: lipid channel max response.

Chain of Glucocorticoid receptor (Homo sapiens) (P04150 whole entry, looked up): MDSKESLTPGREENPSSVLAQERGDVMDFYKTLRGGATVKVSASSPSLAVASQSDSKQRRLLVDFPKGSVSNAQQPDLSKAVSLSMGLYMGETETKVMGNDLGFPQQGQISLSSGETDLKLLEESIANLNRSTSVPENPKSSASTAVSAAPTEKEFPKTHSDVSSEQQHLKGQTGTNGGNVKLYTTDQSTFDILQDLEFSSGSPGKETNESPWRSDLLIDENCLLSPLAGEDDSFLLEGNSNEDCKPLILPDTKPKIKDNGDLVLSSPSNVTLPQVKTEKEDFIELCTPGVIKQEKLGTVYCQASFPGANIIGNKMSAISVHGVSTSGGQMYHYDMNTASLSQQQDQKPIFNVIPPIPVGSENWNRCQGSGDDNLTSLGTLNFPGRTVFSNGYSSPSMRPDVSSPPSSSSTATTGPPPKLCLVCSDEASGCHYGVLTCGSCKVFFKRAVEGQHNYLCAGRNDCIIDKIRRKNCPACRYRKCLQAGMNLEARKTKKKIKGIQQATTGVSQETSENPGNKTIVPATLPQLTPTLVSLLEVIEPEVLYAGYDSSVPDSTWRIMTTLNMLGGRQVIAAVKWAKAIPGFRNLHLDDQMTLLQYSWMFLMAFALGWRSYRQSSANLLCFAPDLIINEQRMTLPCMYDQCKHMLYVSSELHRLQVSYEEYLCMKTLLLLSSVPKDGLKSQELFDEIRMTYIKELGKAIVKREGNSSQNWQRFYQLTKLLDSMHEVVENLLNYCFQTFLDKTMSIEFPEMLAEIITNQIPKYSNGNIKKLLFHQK
Chain of Dual specificity protein kinase CLK4 (Homo sapiens) (Q9HAZ1 whole entry, looked up): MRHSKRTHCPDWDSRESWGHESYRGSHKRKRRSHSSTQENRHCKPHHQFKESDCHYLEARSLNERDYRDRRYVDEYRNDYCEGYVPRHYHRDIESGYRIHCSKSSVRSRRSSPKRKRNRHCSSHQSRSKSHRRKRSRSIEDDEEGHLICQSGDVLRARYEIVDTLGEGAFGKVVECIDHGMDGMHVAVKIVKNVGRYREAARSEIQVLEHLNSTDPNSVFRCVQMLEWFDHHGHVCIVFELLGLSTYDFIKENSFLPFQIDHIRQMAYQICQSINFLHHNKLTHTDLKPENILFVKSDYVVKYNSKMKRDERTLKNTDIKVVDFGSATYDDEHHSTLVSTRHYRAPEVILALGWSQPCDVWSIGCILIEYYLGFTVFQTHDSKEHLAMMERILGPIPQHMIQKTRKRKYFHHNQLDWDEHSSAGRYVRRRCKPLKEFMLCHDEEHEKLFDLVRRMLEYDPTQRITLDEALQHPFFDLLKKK
Chain of Lysosomal acid glucosylceramidase (Homo sapiens) (P04062 whole entry, looked up): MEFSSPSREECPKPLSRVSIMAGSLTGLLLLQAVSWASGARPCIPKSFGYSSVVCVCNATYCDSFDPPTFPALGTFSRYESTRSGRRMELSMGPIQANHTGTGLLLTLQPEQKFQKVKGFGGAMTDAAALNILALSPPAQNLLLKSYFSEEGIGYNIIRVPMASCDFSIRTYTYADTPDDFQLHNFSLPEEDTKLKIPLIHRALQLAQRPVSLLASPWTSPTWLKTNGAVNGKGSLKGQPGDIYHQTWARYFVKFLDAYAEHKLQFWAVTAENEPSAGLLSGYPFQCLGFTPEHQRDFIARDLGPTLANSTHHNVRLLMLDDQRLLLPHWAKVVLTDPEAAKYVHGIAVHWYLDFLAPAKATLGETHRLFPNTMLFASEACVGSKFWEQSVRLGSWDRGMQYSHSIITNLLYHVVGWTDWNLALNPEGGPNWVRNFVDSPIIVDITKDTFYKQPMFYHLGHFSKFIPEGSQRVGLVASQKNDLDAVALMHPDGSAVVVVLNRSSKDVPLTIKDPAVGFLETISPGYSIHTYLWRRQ
Chain of Cytochrome P450 3A4 (Homo sapiens) (P08684 whole entry, looked up): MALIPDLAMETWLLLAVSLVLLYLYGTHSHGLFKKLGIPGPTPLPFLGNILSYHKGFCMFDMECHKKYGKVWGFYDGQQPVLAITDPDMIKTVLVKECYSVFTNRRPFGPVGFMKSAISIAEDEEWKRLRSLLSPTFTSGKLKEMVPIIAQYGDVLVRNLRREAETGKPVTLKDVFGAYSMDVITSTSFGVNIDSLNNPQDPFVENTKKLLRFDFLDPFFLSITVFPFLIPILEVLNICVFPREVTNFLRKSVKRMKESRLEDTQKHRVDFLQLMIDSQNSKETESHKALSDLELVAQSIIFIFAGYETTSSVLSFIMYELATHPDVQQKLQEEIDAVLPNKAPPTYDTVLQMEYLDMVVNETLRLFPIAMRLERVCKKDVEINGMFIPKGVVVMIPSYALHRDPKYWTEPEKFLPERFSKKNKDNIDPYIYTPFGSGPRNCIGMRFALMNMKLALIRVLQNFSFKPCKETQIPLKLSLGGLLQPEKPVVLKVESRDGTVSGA
Chain of Cytochrome P450 1A2 (Homo sapiens) (P05177 whole entry, looked up): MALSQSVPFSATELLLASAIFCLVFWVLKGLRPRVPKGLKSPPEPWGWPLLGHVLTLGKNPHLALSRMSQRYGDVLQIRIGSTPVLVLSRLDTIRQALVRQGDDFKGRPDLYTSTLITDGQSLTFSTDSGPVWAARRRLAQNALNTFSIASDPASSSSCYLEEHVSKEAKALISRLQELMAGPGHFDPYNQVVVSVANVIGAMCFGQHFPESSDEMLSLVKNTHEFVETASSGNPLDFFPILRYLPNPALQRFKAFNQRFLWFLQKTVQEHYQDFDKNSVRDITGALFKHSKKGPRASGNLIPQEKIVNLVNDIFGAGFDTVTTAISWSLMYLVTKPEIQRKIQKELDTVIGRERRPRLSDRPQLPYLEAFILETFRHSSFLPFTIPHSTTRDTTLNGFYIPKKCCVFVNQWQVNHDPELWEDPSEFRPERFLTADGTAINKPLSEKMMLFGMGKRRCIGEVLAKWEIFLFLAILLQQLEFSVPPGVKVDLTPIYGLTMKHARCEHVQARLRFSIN
Chain of Ubiquitin carboxyl-terminal hydrolase 1 (Homo sapiens) (O94782 whole entry, looked up): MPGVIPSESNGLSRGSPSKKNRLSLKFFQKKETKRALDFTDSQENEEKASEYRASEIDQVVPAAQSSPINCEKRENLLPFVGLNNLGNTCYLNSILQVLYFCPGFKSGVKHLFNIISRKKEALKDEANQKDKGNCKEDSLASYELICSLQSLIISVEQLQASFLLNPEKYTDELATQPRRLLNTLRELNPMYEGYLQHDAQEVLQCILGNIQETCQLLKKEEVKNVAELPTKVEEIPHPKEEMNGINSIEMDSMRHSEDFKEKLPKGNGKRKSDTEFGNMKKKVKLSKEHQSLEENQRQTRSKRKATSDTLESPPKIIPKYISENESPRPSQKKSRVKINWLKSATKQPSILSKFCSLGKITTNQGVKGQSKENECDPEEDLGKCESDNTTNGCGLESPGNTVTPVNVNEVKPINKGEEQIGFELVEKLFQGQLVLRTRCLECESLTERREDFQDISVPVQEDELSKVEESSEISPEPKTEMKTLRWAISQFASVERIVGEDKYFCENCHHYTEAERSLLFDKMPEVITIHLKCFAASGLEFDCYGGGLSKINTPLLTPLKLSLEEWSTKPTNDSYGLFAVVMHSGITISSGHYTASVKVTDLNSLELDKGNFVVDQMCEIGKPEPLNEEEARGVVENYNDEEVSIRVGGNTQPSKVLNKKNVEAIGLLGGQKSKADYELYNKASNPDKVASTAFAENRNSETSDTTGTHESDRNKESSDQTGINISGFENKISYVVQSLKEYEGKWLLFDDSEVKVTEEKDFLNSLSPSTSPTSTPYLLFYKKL
Chain of 3',5'-cyclic-AMP phosphodiesterase 4B (Homo sapiens) (Q07343 whole entry, looked up): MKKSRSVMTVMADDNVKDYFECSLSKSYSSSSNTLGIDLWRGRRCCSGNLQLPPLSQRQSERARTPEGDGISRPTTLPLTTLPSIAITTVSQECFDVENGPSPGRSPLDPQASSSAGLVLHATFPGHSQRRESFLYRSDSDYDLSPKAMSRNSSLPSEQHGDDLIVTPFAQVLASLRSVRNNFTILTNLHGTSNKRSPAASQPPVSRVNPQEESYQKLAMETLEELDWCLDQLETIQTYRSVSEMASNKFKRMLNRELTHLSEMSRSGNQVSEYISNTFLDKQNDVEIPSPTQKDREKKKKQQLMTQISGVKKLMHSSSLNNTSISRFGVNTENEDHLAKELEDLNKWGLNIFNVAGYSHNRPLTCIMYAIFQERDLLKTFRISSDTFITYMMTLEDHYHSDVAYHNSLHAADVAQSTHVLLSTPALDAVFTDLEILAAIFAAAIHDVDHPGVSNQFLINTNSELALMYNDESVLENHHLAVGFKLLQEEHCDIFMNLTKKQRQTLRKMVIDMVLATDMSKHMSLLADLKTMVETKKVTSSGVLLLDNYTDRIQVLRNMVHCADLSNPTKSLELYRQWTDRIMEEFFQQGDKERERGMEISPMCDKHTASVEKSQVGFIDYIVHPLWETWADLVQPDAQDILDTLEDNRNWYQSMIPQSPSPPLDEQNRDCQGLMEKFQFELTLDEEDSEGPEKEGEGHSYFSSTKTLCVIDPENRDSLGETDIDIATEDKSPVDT

In the case of `CN1CCN(c2nc(-c3cccc(C#N)c3)nc3ccccc23)CC1`, the Potency is > 11.4 µM (inactive) in assay [1]; 1.58 µM (active) in assay [3]; > 46 µM (inactive) in assay [6]; > 46 µM (inactive) in [7]; 12.6 µM (active) in assay [14]. The values for the activity change, negative = inhibition in assay [2], in [4] and in assay [12] were 9.54% (inactive), -2.42% (inactive) and 8.44% (inactive), respectively. For the same compound, the activity, negative = inhibition in assay [5] was 21.4% (inactive). Further, the outcome in [8], in assay [10] and in assay [11] was inactive. In addition, the Potency result in [9] and in assay [13] was “inactive” in each case. Further, the max response in [12] (setting [20]) was 3.27%; in assay [12] (setting [21]), 7.86%.

`Cc1nc2cnc(N3CCN(C)CC3)nc2n(Cc2ccc(F)cc2)c1=O`: the Potency in assay [1] was > 11.4 µM (inactive); in [6], > 9.22 µM (inactive); in assay [7], > 46 µM (inactive). Also, the activity change, negative = inhibition in assay [2] was 1.11% (inactive); in assay [4] it was -12.3% (inactive); in assay [12] it was 3.55% (inactive). Further, the Potency result in [3], in assay [15], in assay [9], in assay [16], in [17] and in assay [18] was “inactive” throughout. Also, the Potency entry in assay [19], in assay [13] and in assay [14] was “inactive” in each case. In [5], the activity, negative = inhibition is -4.86% (inactive). For the same compound, in [8], the call was inactive. Moreover, the max response in assay [12] (setting [20]) is -0.123%; in assay [12] (setting [21]), 1.24%.
